Shown are actives, neighbours in structure and some others; about 6.2% of the full set was active somewhere.
NR3A LBD binder: binders of NR3A ligand-binding domain, primary screen, biophysical, differential scanning fluorimetry, uHTS; Glutamate receptor ionotropic, NMDA 3A (GRIN3A) ligand-binding domain; NR3A LBD differential scanning fluorimetry, Tm shift; 0% = protein alone, 100% = glycine-bound protein; Tm shift relative to glycine control, % at 25 µM; 340,000 tested, 2.5% active; AID 1259313, 2017;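 active = melting temperature shift of at least 10% of the positive control shift, at one fixed dose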
SUMO Mot1 rescue: yeast Mot1-301 growth rescue at high temperature, primary screen, SUMOylation pathway inhibitor project, S. cerevisiae, ATP luminescence, 38.5C | growth rescue, % at 18.8 µM | 320,000 tested, 1% active | S. cerevisiae Mot1-301 growth rescue; percent above DMSO median, 100 means doubled;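 active = every valid replicate shows activation above 250% relative to neutral control wells; inactive = the rest, any valid replicate at or below 250%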;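 also: OY570 slx delta 5 strain wells were the positive control but not used for scaling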
Cardio protect: cardioprotection against H2O2-induced cell death, primary screen, uHTS, H9c2 cells, ATPLite luminescence | H9c2 cardiomyocytes, H2O2 injury protection, 2 h | protection from H2O2 cell death, % at 20 µM | 360,000 tested, 0.63% active;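 active = compounds giving at least 50% protection of heart cells from peroxide-induced death in the single-dose screen, raw or plate-pattern-corrected value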;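 also: 0% = DMSO wells with peroxide and 100% = DMSO wells without peroxide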
NTR1 ag: agonists of human NTR1, primary screen, imaging, U2OS cells, beta-arrestin-GFP, high content; 330,000 tested, 0.17% active; NTR1-U2OS beta-arrestin-GFP spot imaging, agonist mode; Neurotensin receptor type 1 (Homo sapiens), P30989; AID 493036, 2011; activation, % at 20 µM;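 active = activation at or above 40% of the spot to cytoplasm intensity ratio, with at least 20 cells analyzed; inconclusive = wells under 20 cells, flagged as cytotoxic or low count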;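 also: 0% = DMSO without peptide and 100% = 100 nM NTR1 peptide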
AHR activator: AHR activators, primary screen, cell-based, luminescence, luciferase reporter, human. AHR-responsive luciferase reporter cells. activation, % at 5 µM. 320,000 tested, 2.5% active; in the data active = activation above about 47%;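 also: 0% = vehicle wells and 100% = reference agonist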
Target sequence (P35869 whole entry, looked up): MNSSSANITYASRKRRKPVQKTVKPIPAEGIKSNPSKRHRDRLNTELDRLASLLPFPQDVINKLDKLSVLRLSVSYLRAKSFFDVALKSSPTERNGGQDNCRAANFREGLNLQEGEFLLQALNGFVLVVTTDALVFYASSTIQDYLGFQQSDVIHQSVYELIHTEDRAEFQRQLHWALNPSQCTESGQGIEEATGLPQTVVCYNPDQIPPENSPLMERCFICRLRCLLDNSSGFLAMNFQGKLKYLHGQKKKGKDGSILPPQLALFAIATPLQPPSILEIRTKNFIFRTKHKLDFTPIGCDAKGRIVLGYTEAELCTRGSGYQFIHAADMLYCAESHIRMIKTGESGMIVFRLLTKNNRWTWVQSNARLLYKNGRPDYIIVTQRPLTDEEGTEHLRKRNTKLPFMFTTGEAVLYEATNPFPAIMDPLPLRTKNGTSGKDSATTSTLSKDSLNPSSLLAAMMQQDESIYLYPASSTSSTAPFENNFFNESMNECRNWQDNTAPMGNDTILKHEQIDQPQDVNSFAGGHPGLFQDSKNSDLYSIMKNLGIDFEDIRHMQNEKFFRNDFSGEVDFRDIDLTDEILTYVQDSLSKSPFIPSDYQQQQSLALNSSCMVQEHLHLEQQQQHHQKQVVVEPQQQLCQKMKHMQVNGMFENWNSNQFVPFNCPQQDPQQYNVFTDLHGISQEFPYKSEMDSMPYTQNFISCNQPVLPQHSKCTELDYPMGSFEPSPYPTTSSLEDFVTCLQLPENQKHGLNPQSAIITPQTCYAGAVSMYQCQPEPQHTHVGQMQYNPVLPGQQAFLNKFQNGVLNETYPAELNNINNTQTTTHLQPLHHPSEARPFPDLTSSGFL
AI-2 QS modul: Vibrio harveyi AI-2 quorum sensing modulators, primary screen, JMH597 strain, luminescence/OD600 ratio | 300,000 tested, 0.4% active | Vibrio harveyi JMH597 AI-2 luminescence/OD600 ratio, 9 h; stronger effect = lower value; strain lacks LuxN and CqsS sensors; 0 = neutral-control median | AID 2094, 2009 | activity change, % at 7.5 µM; in the data active = activity change below about -75%, passing the limit was not always enough; inconclusive = no clear call, values can overlap the other calls;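 also: luminescence divided by OD600 gain over 9 h not by final OD600 alone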
Starred values were filed as active, the others as inactive; ? = inconclusive; . = no result shown.

SMILES | NR3A LBD binder | SUMO Mot1 rescue | Cardio protect | NTR1 ag | AHR activator | AI-2 QS modul
COc1ccc(OC)c(NP(=O)(Oc2ccccc2)Oc2ccccc2)c1 | -1 | -7 | 8 | . | . | 11
CCN1C[C@]2(COC(=O)c3ccccc3N)CC[C@H](OC)C34[C@@H]5C[C@H]6[C@H](OC)[C@@H]5[C@](O)(C[C@@H]6OC)[C@@](O)([C@H]13)[C@@H](OC)[C@@H]42 | 10* | -2 | 9 | 0 | 0 | 0
Fc1ccc(N2Cc3ccccc3-n3nncc3C2)cc1 | . | . | 4 | . | . | .
O=C(N/N=C/c1c(O)n(CCC2=CCCCC2)c(=O)[nH]c1=O)c1ccccc1 | -1 | 11 | 37 | -1 | 4 | 17
CN1CCN(c2nc(N)c(Br)c(Cl)n2)CC1 | 14* | -4 | -1 | 0 | -4 | 37
Cc1cccc(OP(=O)(NCc2ccccc2)Oc2cccc(C)c2)c1 | 17* | 1 | -15 | 24 | 5 | 17
O=C(N/N=C/c1c(O)n(CCC2=CCCCC2)c(=S)[nH]c1=O)c1ccccc1 | 24* | -8 | 66* | 1 | 9 | 57
CCn1nc(-c2ccccc2)nc2c(=O)n(C)c(=O)nc1-2 | -3 | 44 | 8 | -2 | -3 | -93*
COc1ccc(P2(=O)Nc3ccccc3N2)cc1 | 0 | 2 | 53* | 3 | 14 | 16
C[C@@H]1CN([C@H](C)CO)C(=O)CCCn2cc(nn2)CO[C@H]1CN(C)C(=O)Oc1cccc2ccccc12 | . | . | -1 | . | . | .
Cc1sc2nc(COC(=O)Cc3ccccc3)[nH]c(=O)c2c1C | 0 | 1 | 53* | 0 | 4 | 3
Fc1cccc(-c2ccc3c(c2)CN(c2cccc(Cl)c2)Cc2cnnn2-3)c1 | . | . | -2 | . | . | .
CC(=O)C1CCC2C3CCC4CC(O)CCC4(C)C3CCC12C (stereo not given) | 14* | 15 | -16 | 2 | 9 | 25
O=c1[nH]c(=O)n(-c2ccc(Cl)cc2)c(O)c1C=Nc1ccc(S(=O)(=O)Nc2nccs2)cc1 | -5 | 19 | 7 | 2 | 1 | -78*
O=P(Nc1ccccc1)(Nc1ccccc1)Oc1ccccc1 | -5 | 78 | 6 | 0 | 2 | 22
O=[N+]([O-])c1ccc(O)c([N+](=O)[O-])c1 | 18* | -7 | -14 | 1 | 0 | 24
Oc1c(Cl)cc(Cl)cc1CN1CCN(Cc2ccccc2)CC1 | 3 | 20 | -7 | 3 | 5 | 17
CC(C)CNC(=O)c1c(N)n(Cc2ccc3c(c2)OCO3)c2nc3ccccc3nc12 | 22* | . | -3 | 1 | 21 | -4
Cc1cccc(C)c1-n1nnnc1C(CCc1ccccc1)N1CCC2(CC1)C(=O)NCN2c1ccccc1 (stereo not given) | . | . | 5 | . | . | .
COc1ccccc1N=Cc1c(O)n(C)c(=O)n(C)c1=O | 0 | 1 | 4 | -1 | 73* | 30
Cc1cccc(N2C(=O)NC(=O)C3(Cc4cc(C)ccc4N(C)C3)C2=O)c1 (stereo not given) | 1 | -27 | -1 | -1 | 38 | -21
Oc1ccc(C[C@H]2NCCc3cc(O)c(O)cc32)cc1O | 0 | 14 | 57* | -2 | . | 7
Cc1ccccc1[N+](=O)[O-] | 0 | -5 | -1 | -1 | -1 | .
O=C(c1cc(C(=O)NCc2ccc(Cl)cc2)c(=O)n(Cc2ccc(Cl)cc2)c1)c1cc(F)ccc1O | 18* | 394 | -4 | 10 | 14 | 26
CCN(CC)S(=O)(=O)c1ccc(N=Cc2c(O)n(-c3ccccc3)c(=O)[nH]c2=O)cc1 | 1 | 73 | 21 | 1 | 2 | 13
COc1ccc(OC)c(-n2c(O)c(/C=C3\C=Nc4ccccc43)c(=O)[nH]c2=O)c1 | -23 | -7 | 24 | 6 | 15 | 4
C[n+]1c2ccccc2nc2ccc(NCCO)cc21 | -3 | -20 | -11 | 0 | 8 | 25
